Structures can show the parent of a compound that is named as a salt. ± gives the standard deviation of the averaged measurements.
These molecules were tested on Toxoplasma gondii RH (in HFF) (assay: parasite growth relative to the screen mean (all compounds = 100%); higher = less inhibition of parasite growth). Settings: 5 µM; 72 h; oxygen 21 %.
Procedure, shortened: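 Library compounds, held as 10 mM DMSO stocks, were pinned to 5 µM final onto confluent human foreskin fibroblasts in 96-well plates. The cells were infected within 2 h with RH β-Gal–GFP Toxoplasma (MOI 1:5), grown 72 h at 21% O2, and assayed for parasite number by CPRG β-Gal using in-plate standard curves. Growth is reported relative to the screen mean, in which all compounds = 100%, averaged over two screens, and CellTiter-Blue checked uninfected host-cell viability.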

SMILES	parasite growth [%]
CCN(CC)CCO[C@H]1CC[C@@]2(C)C(=CC[C@@H]3[C@@H]2CC[C@]2(C)C(=O)CC[C@@H]32)C1	79.6 ± 24
Oc1ccc2c3c1O[C@H]1c4[nH]c5ccccc5c4C[C@@]4(O)[C@@H](C2)N(CC2CC2)CC[C@]314 [Naltrindole hydrochloride]	148 ± 35
CN(C)c1ccc(/C=C2\CCCN=C2c2cccnc2)cc1 [DMAB-anabaseine dihydrochloride]	97.4 ± 15
CC1=NN=C(c2ccc(N)cc2)c2cc3c(cc2C1)OCO3	47.2 ± 4.7
CC(C)(c1ccc(OCC2CO2)cc1)c1ccc(OCC2CO2)cc1 (stereo not given)	157 ± 30
N.N.[Cl][Pt][Cl] [Cisplatin]	144 ± 80
Cn1c2c(c3ccccc31)CCNCC2	118 ± 15
O=C1Nc2cc(Cl)c(Cl)cc2N2CCNCC12 (stereo not given)	176 ± 7.8
O=C(O)C1=CCCN(CCOC(c2ccc(C(F)(F)F)cc2)c2ccc(C(F)(F)F)cc2)C1 [CI 966 hydrochloride]	137 ± 5.2
O=c1cccc2n1C[C@@H]1CNC[C@H]2C1 [(-)-Cytisine]	128 ± 26
Oc1ccc2c3c1O[C@H]1c4c(c5ccccc5n4Cc4ccccc4)C[C@@]4(O)C(C2)N(CC2CC2)CC[C@]314 [N-Benzylnaltrindole hydrochloride]	< 0
Cc1[nH]c2ccc(Cl)cc2c1C1=CCNCC1	129 ± 8.1
Oc1cc2c(cc1O)[C@H]1c3ccccc3CN[C@@H]1CC2 (racemic) [Dihydrexidine hydrochloride]	153 ± 4.6
O=[N+]([O-])c1cc(O)c(O)c([N+](=O)[O-])c1	80.4 ± 42
CCC1(C2=NCCN2)Cc2ccccc2O1 (stereo not given) [Efaroxan hydrochloride]	113 ± 6.3
C[N+]1(C)CCc2cc3c(cc2[C@H]1[C@@H]1OC(=O)c2c1ccc1c2OCO1)OCO3 [(-)-Bicuculline methiodide]	108 ± 8.7
C[N+](C)(C)CC#CCN1CCCC1=O [Oxotremorine M]	172 ± 41
C[N+]1(C)CCc2cc3c(cc2C1C1OC(=O)c2c1ccc1c2OCO1)OCO3 (single isomer, unassigned; (-)) [(-)-Bicuculline methobromide]	131 ± 20
CCCN[C@@H]1CCc2c(OC)cccc2[C@@H]1C [(+)-AJ 76 hydrochloride]	66.5 ± 24
CN(C(=O)Cc1ccccc1)C(CN1CCCC1)c1ccccc1 (stereo not given) [N-MPPP Hydrochloride]	112.4 ± 0.63
O=C(O)Cc1cccnc1C(=O)O [Homoquinolinic acid]	85.7 ± 1.6
O=C(O)c1ccc2[nH]cc(CCCCN3CC=C(c4ccccc4)CC3)c2c1 [Carmoxirole hydrochloride]	103 ± 7.4
O=C1/C(=C/c2ccccc2)C[C@@]2(O)[C@H]3Cc4ccc(O)c5c4[C@@]2(CCN3CC2CC2)[C@H]1O5 [BNTX maleate]	< 0
CN1C[C@H](CNC(=O)OCc2ccccc2)C[C@@H]2c3cccc4c3c(cn4C)C[C@H]21 [Metergoline]	71 ± 0.52
Cc1cc(C)cc(C(=O)OC2C[C@H]3CC[C@@H](C2)N3C)c1 (stereo not given in full) [Tropanyl-3,5-dimethylbenzoate]	97.3 ± 3.6

Source: the supplement of paper PMC4894684
